TRPV1 PAM = human TRPV1 potentiation | TRPV1-expressing cells, Fluo-8 calcium influx, capsaicin EC20 potentiation | potentiation, % at 8.33 µM | 0.02% of 320,000 active; in the data active means potentiation above about 80%; inconclusive means between about 30% and that limit; further: 0% is about no effect
Target sequence (Q8NER1 whole entry, looked up): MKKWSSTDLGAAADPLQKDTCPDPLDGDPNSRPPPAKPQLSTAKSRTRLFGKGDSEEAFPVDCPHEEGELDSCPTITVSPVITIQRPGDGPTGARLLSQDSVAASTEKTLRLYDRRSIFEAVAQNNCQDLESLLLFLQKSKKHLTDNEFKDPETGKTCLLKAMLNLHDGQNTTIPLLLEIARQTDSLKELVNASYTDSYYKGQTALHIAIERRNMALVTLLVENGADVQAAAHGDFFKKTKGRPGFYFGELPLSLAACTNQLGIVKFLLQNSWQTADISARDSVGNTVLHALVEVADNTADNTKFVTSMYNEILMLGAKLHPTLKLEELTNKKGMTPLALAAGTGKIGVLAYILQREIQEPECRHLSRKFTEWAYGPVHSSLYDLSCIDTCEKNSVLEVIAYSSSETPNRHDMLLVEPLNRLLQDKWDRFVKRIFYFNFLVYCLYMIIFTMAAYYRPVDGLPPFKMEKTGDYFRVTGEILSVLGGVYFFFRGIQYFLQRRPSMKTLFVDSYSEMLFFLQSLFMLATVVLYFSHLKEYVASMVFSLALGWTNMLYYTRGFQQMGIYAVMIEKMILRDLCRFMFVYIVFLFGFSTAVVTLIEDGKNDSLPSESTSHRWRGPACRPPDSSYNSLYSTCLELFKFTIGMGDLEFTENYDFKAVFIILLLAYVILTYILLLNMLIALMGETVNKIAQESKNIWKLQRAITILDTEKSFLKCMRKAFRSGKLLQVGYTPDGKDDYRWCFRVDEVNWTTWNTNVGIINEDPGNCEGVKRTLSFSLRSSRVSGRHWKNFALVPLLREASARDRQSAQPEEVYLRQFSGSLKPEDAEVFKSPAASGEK
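Cells expressing TRPV1 were dye-loaded with Fluo-8 and read kinetically: 10 s baseline, 3 min after compound (agonist portion), then 2 min after EC20 capsaicin (allosteric enhancer portion). Calcium-bound dye fluorescence at 480/520 nm.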
KCNH2 3.1 block = blocks the human KCNH2 3.1 channel isoform. U2OS KCNH2 3.1, thallium flux FluxOr; hits give low values. activity change, % (tested at about 1.8 µM). 0.95% of 340,000 active. AID 720553;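 active means maximum activity change below -70%; inconclusive means maximum activity change from -70% to -50%; inactive means maximum activity change above -50%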;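 further: thallium influx rate constant from kinetic fluorescence after stimulation buffer; on the % scale 0 is the no-effect control and ±100 the full control effect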
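Channel expression came from 3.1 mutant virus (1.77 x 10^8 /mL) applied to suspended U2OS cells for 4 h. Flux was tracked with FluxOr dye plus Red40 quencher, and kinetic rate constants normalized to controls.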
TRPV1 agonist = human TRPV1 agonism | TRPV1-expressing cells, Fluo-8 calcium influx, agonist mode | activation, % at 8.33 µM | 0.19% of 320,000 active | AID 540275; in the data active means activation above about 80%; inconclusive means between about 30% and that limit; further: 0% is about no effect
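Cells expressing TRPV1 were dye-loaded with Fluo-8 and read kinetically: 10 s baseline, 3 min after compound (agonist portion), then 2 min after EC20 capsaicin (allosteric enhancer portion). Calcium-bound dye fluorescence at 480/520 nm.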
KCNH2 WT inh = KCNH2 (human, wildtype) channel inhibition | activity change, % at 1.84 µM | 0.37% of 340,000 active | Q12809 | U2OS, BacMam KCNH2, thallium flux FluxOr; hits give low values | AID 720551;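 active means maximum activity change below -70%; inconclusive means maximum activity change between -70% and -50%; inactive means maximum activity change above -50%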; further: on the % scale 0 is the no-effect control and ±100 the full control effect
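U2OS cells transduced with wild-type KCNH2 virus are loaded with FluxOr dye for 45 min, and thallium flux is measured in kinetic reads before and after stimulation buffer. Rate constants are normalized to DMSO controls.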
ClpP mod = qHTS Assay for Activators of ClpP. Potency, µM (titrated, usually from 57.5 µM), for inactives: at the top dose activity change, negative = active. 1.9% of 340,000 active. purified B. subtilis ClpP, FRET peptide cleavage, 20 min. AID 651965, 2013. ATP-dependent Clp protease proteolytic subunit (Bacillus subtilis (strain 168)), P80244; active means well fitted falling curve with a large enough effect; inconclusive means small, poorly fitted or top-dose-only effect; inactive means no such curve, though single readings can be large or run the other way; further: potency means the concentration at half of the fitted maximal effect; the source files actives as falling curves though it sought activators and does not explain the sign; nearly all actives have a fitted effect of over 65% in size
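FRET quenching reversal measured ClpP activation: 10 microg/mL B. subtilis ClpP at pH 8 with the FRET-FV decapeptide, read at 430 nm after 320 nm excitation. The 20-min minus 0-min signal was scaled between DMSO/no-enzyme wells and ADEP (5.8 microM final).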
p53 reactivation = mutant p53 re-activation in reporter cells | H1299 p53-A138V BP100-luciferase reporter, luminescence, 24 h | Potency, µM (titrated, usually from 92.2 µM), without a hit: at the top dose activity change, positive = activation, actives largely listed as activators | 0.063% of 320,000 active | AID 504706; active means well fitted activation curve with a large enough effect; inconclusive means small, poorly fitted or top-dose-only effect; inactive means no such curve, though single readings can be large or run the other way; further: potency means the concentration at half of the fitted maximal effect; % of control where 0% means no effect; nearly all actives have a fitted effect of over 45% in size
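p53-null H1299 cells stably carrying temperature-sensitive p53-A138V and a BP100-luciferase reporter were pinned with compounds (4-point, 1:5 series) and held 24 hrs at 37 deg C. Luminescence was read 10 min after detection reagent.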
Active calls of the source: *; ? = inconclusive; / = no result given. This is a sample that favours compounds with a hit; in the whole collection about 2.6% have one here.

SMILES | TRPV1 PAM | KCNH2 3.1 block | TRPV1 agonist | KCNH2 WT inh | ClpP mod | p53 reactivation
COc1ccc(/C=C(\NC(=O)c2ccc([N+](=O)[O-])cc2)C(=O)NCCCN2CCOCC2)cc1 | 10 | ? | -8 | -46 | / | 0%
CC(/C=N/NC(=O)c1ccc(Br)cc1)=C\c1ccccc1 | -1 | ? | 2 | -5 | -3% | 3%
CCOC(=O)c1ccccc1NC(=O)Cn1c2ncccc2c(=O)n1-c1ccccc1 | / | / | / | / | 11µM* | /
O=C(COC(=O)c1ccccc1NCCO)NCC1CCCCC1 | 16 | 1 | 3 | 0 | 4% | 10%
COc1ccc(CNC(=O)CN2CCN(c3cccc(C)c3C)CC2)cc1 | -5 | 2 | 80* | 3 | / | -3%
COc1cccc(CN(C)C(=O)c2cc(-c3cccs3)nc3ccccc23)c1 | -5 | -5 | 9 | 4 | 32µM* | -9%
CCOC(=O)c1ccc(NC(=O)N2CCN(c3ccccn3)CC2)cc1 | -12 | 3 | -1 | 9 | 22µM* | -3%
Cc1c(NC(=O)c2cccc(-c3cc4ccccc4oc3=O)c2)cccc1-c1nc2ncccc2o1 | -2 | -96* | 1 | -45 | 22µM* | 24%
O=C(CCCOc1ccc(Cl)cc1Cl)Nc1ccccn1 | 11 | 0 | -2 | 0 | / | 4%
Cc1oc2c(CN3CCOCC3)c(O)ccc2c(=O)c1-c1ccc(Br)cc1 | -6 | -3 | -4 | -14 | 14µM* | 5%
Oc1c(C(c2ccc(Cl)cc2Cl)N2CCCC2)sc2nc(-c3ccco3)nn12 (configuration not stated) | / | / | / | / | 1% | /
CCCOc1ccc(S(=O)(=O)Nc2ccccn2)c2ccccc12 | 2 | -4 | 4 | -7 | -2% | /
CCOc1ccc(-c2nnc(SCC(=O)NCCC(C)C)nc2-c2ccc(OCC)c(OC)c2)cc1OC | / | / | / | / | 16µM* | /
N#CC1C(C#N)N2CCCN2C1c1ccc(Cl)cc1 (configuration not stated) | 11 | 4 | -2 | -6 | 1% | 9%
O=c1[nH]c2ccccc2nc1NCCN1CCOCC1 | -2 | -8 | 0 | -8 | 32µM* | -9%
CCN(CC)CCNc1ncnc2c1[nH]c1ccc(OC)cc12 | -2 | / | 0 | / | / | 15%
Cc1ccc(CNC(=O)C2CCN(S(=O)(=O)c3ccc4[nH]c(=O)ccc4c3)CC2)cc1 | / | / | / | / | -13% | /
CCCC(=O)N1CCC1(C)C(=O)Nc1ccc2c(c1)OCCO2 (configuration not stated) | / | / | / | / | -2% | /
COc1ccc(/C=C2\SC(=O)N=C2N)cc1 | 29 | -16 | -14 | -214* | -2% | 8%
CN(Cc1cnc2nc(N)nc(N)c2n1)c1ccc(C(=O)NC(CCC(=O)O)C(=O)O)cc1 (configuration not stated) | / | 14 | / | -8 | 16µM* | /
COc1ccc(OCc2ccc(-c3nc(C#N)c(N4CCCCC4)o3)o2)cc1 | / | / | / | / | 28µM* | /
COc1ccc(-c2c3c(=O)n(C)c(=O)n(C)c3cn2C2CCCCC2)cc1 | -9 | -1 | 22 | 8 | 16µM* | -1%
CCOC(=O)C1(C)C=C(Nc2ccc(NC(C)=O)cc2)C(=O)N1c1ccc(NC(C)=O)cc1 (configuration not stated) | 3 | 6 | 0 | 5 | 25µM* | -5%
CN(Cc1ccccc1)S(=O)(=O)c1cccc2cccnc12 | 15 | 20 | -7 | -76* | 1% | -2%
COc1ccc(-c2nc3cc(C)ccn3c2NCc2ccc3c(c2)OCO3)cc1 | -16 | -81* | ? | -83* | 28µM* | 3%
COc1ccc(CN2C(=O)c3ccccc3C2c2nnnn2-c2ccc3c(c2)OCCO3)cc1OC (configuration not stated) | / | / | / | / | 1% | /
O=C(O)c1c[nH]c2c([N+](=O)[O-])cccc2c1=O | / | -10 | / | -12 | 1% | /
CCOC(=O)c1c(CN2CCCCC2)oc2ccc(O)cc12 | 25 | -4 | 1 | 14 | 28µM* | -1%
CCCNC(=O)C(Cc1ccccc1C)NC(=O)c1ccc(C#N)cc1 (configuration not stated) | -8 | -10 | 6 | -9 | 1% | 3%
CCc1nnc(NC(=O)Cc2c[nH]c3ccccc23)s1 | -4 | -144* | 1 | 36 | 1% | -1%

Screening results deposited in PubChem BioAssay by National Center for Advancing Translational Sciences (NCATS).
